{"source": "the supplement of paper PMC11732987", "about": "“Enantioselective OTUD7B fragment discovery through chemoproteomics screening and high-throughput optimisation” (Communications Chemistry, 2025)", "note": "Values without a mark were called inactive.", "data": [{"target": "COPS5 (UniProt Q92905)", "sequence (Q92905 whole entry, looked up, the tested form may be a part)": "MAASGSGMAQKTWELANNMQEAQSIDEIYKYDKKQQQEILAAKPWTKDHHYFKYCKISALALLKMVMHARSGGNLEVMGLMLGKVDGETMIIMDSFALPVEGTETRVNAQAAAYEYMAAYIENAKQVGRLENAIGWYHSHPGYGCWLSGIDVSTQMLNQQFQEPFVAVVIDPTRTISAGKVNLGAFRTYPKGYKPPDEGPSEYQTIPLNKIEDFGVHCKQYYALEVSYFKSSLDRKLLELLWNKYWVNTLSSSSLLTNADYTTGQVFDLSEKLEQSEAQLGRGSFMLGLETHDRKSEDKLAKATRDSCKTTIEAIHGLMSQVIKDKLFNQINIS", "experiment": "log2 ratio of Biotin-Ahx-Ub-VS probe labelling (fragment/DMSO); higher = less target engagement (more negative = stronger competition), active = hit call of the paper (q ≤ 0.05, log2 ratio ≤ -1)", "details": "compound concentration: 200 uM; treatment time: 3 h", "description": "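Competitive ABPP in HEK293T cell lysate. Lysates were treated with each chloroacetamide fragment at 200 µM for 3 h, then with Biotin-Ahx-Ub-VS (0.5 µM, 1 h), NeutrAvidin-enriched and analysed by diaPASEF LC-MS/MS. Protein LFQ was median-normalised; average log2 ratio is fragment/DMSO from an unpaired t-test (n=3 treated, n=44 DMSO). Hits: q ≤ 0.05, log2 ratio ≤ -1, unique peptides ≥ 2.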", "values": [{"smiles": "C[C@H]1CN(C(=O)CCl)CCN1C(=O)c1cnn(C)c1.Cl", "log2 ratio of Biotin-Ahx-Ub-VS probe labelling": -0.0598}, {"smiles": "Cc1cccc(C(CNC(=O)CCl)N2CCOCC2)c1.Cl", "note": "(stereo not given)", "log2 ratio of Biotin-Ahx-Ub-VS probe labelling": 0.0369}, {"smiles": "CN(Cc1nc2ccccc2[nH]1)C(=O)CCl.Cl", "log2 ratio of Biotin-Ahx-Ub-VS probe labelling": -0.0146}, {"smiles": "CC(NC(=O)CCl)c1cc2n(n1)CCCC2.Cl", "note": "(stereo not given)", "log2 ratio of Biotin-Ahx-Ub-VS probe labelling": -0.394}, {"smiles": "Cc1cnc2[nH]cc(CCNC(=O)CCl)c2c1", "log2 ratio of Biotin-Ahx-Ub-VS probe labelling": 0.199}, {"smiles": "O=C(CCl)N1CC2(CCOCC2)C1", "log2 ratio of Biotin-Ahx-Ub-VS probe labelling": 0.161}, {"smiles": "Cc1cccc(N2CCC(NC(=O)CCl)C2=O)c1", "note": "(stereo not given)", "log2 ratio of Biotin-Ahx-Ub-VS probe labelling": -0.0421}, {"smiles": "CNC(=O)C1(NC(=O)CCl)CCCCC1", "log2 ratio of Biotin-Ahx-Ub-VS probe labelling": 0.00317}, {"smiles": "O=C(CCl)Nc1nc(-c2cccs2)cs1", "log2 ratio of Biotin-Ahx-Ub-VS probe labelling": 0.0647}, {"smiles": "Cc1ccc(C)c(Oc2ccc(CNC(=O)CCl)cn2)c1.Cl", "log2 ratio of Biotin-Ahx-Ub-VS probe labelling": -0.0158}, {"smiles": "O=C(CCl)N(Cc1ccsc1)C1CC1", "log2 ratio of Biotin-Ahx-Ub-VS probe labelling": 0.054}, {"smiles": "O=C(CCl)NCc1ccc2c(c1)OCO2", "log2 ratio of Biotin-Ahx-Ub-VS probe labelling": 0.119}, {"smiles": "O=C(CCl)N1CCCC1c1ccsc1", "note": "(stereo not given)", "log2 ratio of Biotin-Ahx-Ub-VS probe labelling": -0.0486}, {"smiles": "O=C(CCl)NCC(=O)N1CCCC1", "log2 ratio of Biotin-Ahx-Ub-VS probe labelling": -0.0202}, {"smiles": "Cc1nc(CC2CCN(C(=O)CCl)CC2)no1", "log2 ratio of Biotin-Ahx-Ub-VS probe labelling": 0.22}, {"smiles": "Cc1ccc(-c2nnc(C)[nH]2)c(NC(=O)CCl)c1", "log2 ratio of Biotin-Ahx-Ub-VS probe labelling": 0.151}, {"smiles": "Cc1cc(Cl)ccc1NC(=O)CCl", "log2 ratio of Biotin-Ahx-Ub-VS probe labelling": -0.176}, {"smiles": "O=C(CCl)NCc1ccc(Cl)cc1", "log2 ratio of Biotin-Ahx-Ub-VS probe labelling": -0.152}, {"smiles": "O=C(CCl)Nc1ccc(Cl)c(F)c1", "log2 ratio of Biotin-Ahx-Ub-VS probe labelling": 0.155}, {"smiles": "Cc1ccc(CN(C)C(=O)CCl)o1", "log2 ratio of Biotin-Ahx-Ub-VS probe labelling": 0.0171}, {"smiles": "O=C(CCl)N1CCN(C(=O)Nc2ccccc2)CC1", "log2 ratio of Biotin-Ahx-Ub-VS probe labelling": -0.0124}, {"smiles": "COc1ccc(Cl)cc1NC(=O)CCl", "log2 ratio of Biotin-Ahx-Ub-VS probe labelling": -0.0284}, {"smiles": "Cl.O=C(CCl)N1CCCC(c2ncc[nH]2)C1", "note": "(stereo not given)", "log2 ratio of Biotin-Ahx-Ub-VS probe labelling": 0.0747}, {"smiles": "O=C(CCl)NC1(c2ccc3c(c2)OCCO3)CCCC1", "log2 ratio of Biotin-Ahx-Ub-VS probe labelling": -0.172}, {"smiles": "CC(=O)C1CCCCN1C(=O)CCl", "note": "(stereo not given)", "log2 ratio of Biotin-Ahx-Ub-VS probe labelling": -0.141}, {"smiles": "O=C(CCl)N1CCc2[nH]c3ccccc3c2C1", "log2 ratio of Biotin-Ahx-Ub-VS probe labelling": -0.0163}, {"smiles": "Cc1nc(CNC(=O)CCl)c2ccccn12.Cl", "log2 ratio of Biotin-Ahx-Ub-VS probe labelling": -0.109}, {"smiles": "O=C(CCl)N1CCCC2CCCCC21", "note": "(stereo not given)", "log2 ratio of Biotin-Ahx-Ub-VS probe labelling": -0.175}, {"smiles": "Cc1ccc(CC(CO)CNC(=O)CCl)cc1", "note": "(stereo not given)", "log2 ratio of Biotin-Ahx-Ub-VS probe labelling": 0.0248}, {"smiles": "Cn1cc(CN(Cc2ccc(Cl)cc2)C(=O)CCl)cn1", "log2 ratio of Biotin-Ahx-Ub-VS probe labelling": -0.179}, {"smiles": "O=C(CCl)N1CCC(C(=O)N2CCCCCC2)CC1", "log2 ratio of Biotin-Ahx-Ub-VS probe labelling": -0.0587}, {"smiles": "CN1C(=O)c2ccc(NC(=O)CCl)cc2C1=O", "log2 ratio of Biotin-Ahx-Ub-VS probe labelling": -0.249}, {"smiles": "Cc1ccc(CC(NC(=O)CCl)c2ccccn2)cc1.Cl", "note": "(stereo not given)", "log2 ratio of Biotin-Ahx-Ub-VS probe labelling": -0.0198}, {"smiles": "Cc1c(C#N)c(NC(=O)CCl)n(Cc2ccco2)c1C", "log2 ratio of Biotin-Ahx-Ub-VS probe labelling": -0.146}, {"smiles": "Cc1ccc(N2CCC(NC(=O)CCl)C2=O)cc1", "note": "(stereo not given)", "log2 ratio of Biotin-Ahx-Ub-VS probe labelling": -0.0995}, {"smiles": "Cc1noc(C)c1CNC(=O)CCl", "log2 ratio of Biotin-Ahx-Ub-VS probe labelling": 0.13}, {"smiles": "COc1ccc(CN(C)C(=O)CCl)cc1", "log2 ratio of Biotin-Ahx-Ub-VS probe labelling": -0.0998}, {"smiles": "O=C(CCl)N1CCOC(c2cccc(F)c2)C1", "note": "(stereo not given)", "log2 ratio of Biotin-Ahx-Ub-VS probe labelling": -0.0425}, {"smiles": "CCN(C(=O)CCl)C1CCCCC1", "log2 ratio of Biotin-Ahx-Ub-VS probe labelling": 0.0876}, {"smiles": "NC(=O)C(Cc1ccccc1)NC(=O)CCl", "note": "(stereo not given)", "log2 ratio of Biotin-Ahx-Ub-VS probe labelling": 0.0263}]}]}
